Results filed as inconclusive are left out. Activity calls are given as the source filed them. Unless noted, calls come from the whole dose curve.
Experiments:
[1] = target: KiSS-1 receptor (Homo sapiens) (UniProt Q969F8); test: Human kisspeptin (KISS1R) small molecule agonists, calcium flux assay in KISS1R-HEK293 cells (AID 1920064; active = well fitted activation curve with a large enough effect in the repeat runs)
Method in brief: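 Calcium flux read-out: kinetic fluorescence at Ex/Em=480/540, 1 s intervals over 3 min, after pin-tool compound addition to dye-loaded KISS1R-HEK293 cells. Fifteen concentrations, triplicates.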

[2] = G protein-coupled receptor (GPCR) small molecule agonists, calcium flux assay: HEK293 wild type cell line counter screen (AID 1920065)
Method in brief: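 Agonist mode; 18 h seeding at 37 C, 1 h dye load at 37 C; compounds pinned from DMSO, ATP as positive control; kinetic fluorescence 480/540 nm, 3 min, 1 s reads; 15 concentrations, triplicate.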

[3] = p53 small molecule agonists, cell-based qHTS assay with human liver microsomes (AID 1963577);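 note: p53 response element beta-lactamase reporter cells with liver microsomes plus NADPH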
Method in brief: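 Metabolically competent format: test substances, human liver microsomes and NADPH (both 0.5 mg/mL final) incubated with p53RE-bla cells 16 h at 37 C. Beta-lactamase reporter signal then quantified by fluorescence.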

[4] = p53 small molecule agonists, cell-based qHTS assay with rat liver microsomes (AID 1963578)
Method in brief: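 Each plate received p53RE-bla cells, then compound, then rat liver microsomes and NADPH (both 0.5 mg/mL final). Plates were held 16 h at 37 C, and beta-lactamase activity was detected with LiveBLAzer over 2 h.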

[5] = p53 small molecule agonists, cell-based qHTS assay with rat liver microsomes: qHTS cell viability counter screen (AID 1963580); note: nearly all actives have a fitted effect of over 45% in size; note: potency is the fitted concentration of half-maximal effect
Method in brief: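 Rat liver microsome (0.5 mg/mL final) and NADPH (0.5 mg/mL final) co-incubation with compounds for 16 h at 37 C on HCT-116 p53RE-bla cells; cytotoxicity taken from intracellular ATP luminescence.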

[6] = p53 small molecule agonists, cell-based qHTS assay: qHTS cell viability counter screen (AID 1963581); note: nearly all actives have a fitted effect of over 45% in size
Method in brief: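 Cytotoxicity read-out: ATP-based luminescence (CellTiter-Glo, 30 min RT) measured in the same wells as the p53 reporter assay, HCT-116 p53RE-bla cells, 16 h compound exposure at 37 C.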

[7] = target: 5-hydroxytryptamine receptor 2A (Homo sapiens) (UniProt P28223); test: 5-hydroxytryptamine receptor 2A (HTR2A) small molecule agonists, cell-based qHTS assay (AID 1963587); note: nearly all actives have a fitted effect of over 30% in size; note: potency is the fitted concentration of half-maximal effect
Method in brief: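 Kinetic calcium-flux fluorescence (2 min, 1 sec intervals) after compound addition in agonist mode. HTR2A-CHO cells were cultured 18 h, then dye-loaded 1 h at 37 C.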

[8] = target: Muscarinic acetylcholine receptor M1 (Homo sapiens) (UniProt P11229); test: Cholinergic receptor muscarinic 1 (CHRM1) small molecule antagonists, cell-based qHTS assay (AID 1963588); note: nearly all actives have a fitted effect of over 40% in size
Method in brief: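 Compounds were tested at 15 concentrations in three independent runs. Dye-loaded CHRM1-CHO cells were exposed 5 min at room temperature before stimulation by acetylcholine added at 50nM. Intracellular calcium was read kinetically on FDSS for 3 min.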

[9] = cAMP Responsive Elements (CRE) small molecule antagonists, cell-based qHTS assay (AID 1963591; active = well fitted inhibition curve with a large enough effect in the signal ratio in the repeat runs, not every such curve was filed as active; the % refers to the signal ratio)
Method in brief: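 HEK293T CRE-bla; 18 h preincubation; compound pin-transfer; NKH477 0.25 uM final, 3 h, 37 C; LiveBLAzer FRET substrate 2 h RT.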

[10] = target: D(2) dopamine receptor (Homo sapiens) (UniProt P14416); test: Dopamine D2 receptor (DRD2) small molecule agonists, cell-based qHTS assay (AID 1963594); note: nearly all actives have a fitted effect of over 35% in size
Method in brief: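 cAMP accumulation in DRD2-HEK293 cells measured by HTRF after 1 h detection; compounds added 10 min before NKH477 (200nM […]) forskolin-analogue stimulation, 30 min at room temperature, with Ro20-1724 present at 0.1 mM final.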

[11] = target: D(2) dopamine receptor (Homo sapiens) (UniProt P14416); test: Dopamine D2 receptor (DRD2) small molecule antagonists, cell-based qHTS assay (AID 1963595; active = well fitted inhibition curve with a large enough effect in the signal ratio in the repeat runs, with a control signal flat; the % refers to the signal ratio; note: potency is the fitted concentration of half-maximal effect)
Method in brief: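 HEK293 cells stably expressing DRD2 were preincubated with 0.1 mM Ro20-1724, then with compound for 10 min at room temperature. Cells were stimulated with 200 nM NKH477 plus 12 nM quinpirole for 30 min, and cAMP was read by HTRF.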

[12] = p53 small molecule agonists, cell-based qHTS assay with human liver microsomes: qHTS cell viability counter screen (AID 1963579); note: nearly all actives have a fitted effect of over 45% in size
Method in brief: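 Tox21 library compounds, delivered from DMSO stocks, were tested on p53RE-bla cells together with 0.5 mg/mL human liver microsomes and 0.5 mg/mL NADPH (final) over 16 h at 37 C; CellTiter-Glo luminescence served as the cytotoxicity measure.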

[13] = target: 5-hydroxytryptamine receptor 2A (Homo sapiens) (UniProt P28223); test: 5-hydroxytryptamine receptor 2A (HTR2A) small molecule antagonists, cell-based qHTS assay (AID 1963586); note: nearly all actives have a fitted effect of over 45% in size; note: potency is the fitted concentration of half-maximal effect
Method in brief: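 CHO cells stably expressing human HTR2A were plated for 18 h at 37 C, then loaded with calcium dye for 1 h. Compounds were preincubated 5 min at room temperature before DOI (4 nM solution) was added. Kinetic fluorescence was read for 3 min.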

[14] = target: Muscarinic acetylcholine receptor M1 (Homo sapiens) (UniProt P11229); test: Cholinergic receptor muscarinic 1 (CHRM1) small molecule agonists, cell-based qHTS assay (AID 1963589); note: nearly all actives have a fitted effect of over 35% in size
Method in brief: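 Calcium flux read-out: kinetic fluorescence at 1 sec intervals after pin-tool compound addition to dye-loaded CHRM1-CHO cells (human M1). Agonist mode; 15 concentrations tested in triplicate independent runs.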

[15] = cAMP Responsive Elements (CRE) small molecule agonists, cell-based qHTS assay (AID 1963590)
Method in brief: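 Beta-lactamase reporter readout: LiveBLAzer B/G FRET substrate, 2 h at room temperature, added after 3 h compound treatment of CRE-bla HEK 293T cells at 37 C/5% CO2.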

[16] = target: Beta-2 adrenergic receptor (Homo sapiens) (UniProt P07550); test: Adrenergic beta2 receptor (ADRB2) small molecule antagonists, cell-based qHTS assay (AID 1963592); note: nearly all actives have a fitted effect of over 50% in size; note: potency is the fitted concentration of half-maximal effect
Method in brief: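 Assay format: CHO-ADRB2 cells, 18-20hr seeding at 37C/5% CO2, then compound plus 1nM isoproterenol agonist mix for 0.5hr RT. Homogeneous time-resolved fluorescence cAMP detection after 1hr, expressed as 665/615 nm ratio.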

[17] = target: Beta-2 adrenergic receptor (Homo sapiens) (UniProt P07550); test: Adrenergic beta2 receptor (ADRB2) small molecule agonists, cell-based qHTS assay (AID 1963593);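 note: CHO cells stably overexpressing human ADRB2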
Method in brief: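 CHO cells stably over-expressing ADRB2 were plated overnight at 37C, then dosed with compounds plus a stimulation mix containing 100uM IBMX and 25uM Ro-20-1724 for 0.5hr at room temperature. cAMP was measured by HTRF competition, 1hr.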

[18] = p53 small molecule agonists, cell-based qHTS assay (AID 1963582; active = well fitted activation curve with a large enough effect in the signal ratio in the repeat runs, not every such curve was filed as active; the % refers to the signal ratio)
Method in brief: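 Fluorescence intensity read-out of a beta-lactamase reporter under a p53 response element. Cells were exposed to DMSO-dissolved compounds for 16 h at 37 C, then developed with FRET substrate for 2 h at RT.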

Measured: Potency

Sequence of KiSS-1 receptor (Homo sapiens) (Q969F8 whole entry, looked up): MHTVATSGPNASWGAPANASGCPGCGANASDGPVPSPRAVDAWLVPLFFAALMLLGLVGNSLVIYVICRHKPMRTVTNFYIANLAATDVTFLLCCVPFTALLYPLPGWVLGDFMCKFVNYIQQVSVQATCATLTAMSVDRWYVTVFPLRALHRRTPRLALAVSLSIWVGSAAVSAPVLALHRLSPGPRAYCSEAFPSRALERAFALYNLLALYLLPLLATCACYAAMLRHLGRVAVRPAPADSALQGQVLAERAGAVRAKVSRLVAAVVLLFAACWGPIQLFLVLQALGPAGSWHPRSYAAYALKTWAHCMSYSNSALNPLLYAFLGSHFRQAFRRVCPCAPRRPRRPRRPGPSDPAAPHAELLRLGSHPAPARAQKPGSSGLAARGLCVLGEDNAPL
Sequence of D(2) dopamine receptor (Homo sapiens) (P14416 whole entry, looked up): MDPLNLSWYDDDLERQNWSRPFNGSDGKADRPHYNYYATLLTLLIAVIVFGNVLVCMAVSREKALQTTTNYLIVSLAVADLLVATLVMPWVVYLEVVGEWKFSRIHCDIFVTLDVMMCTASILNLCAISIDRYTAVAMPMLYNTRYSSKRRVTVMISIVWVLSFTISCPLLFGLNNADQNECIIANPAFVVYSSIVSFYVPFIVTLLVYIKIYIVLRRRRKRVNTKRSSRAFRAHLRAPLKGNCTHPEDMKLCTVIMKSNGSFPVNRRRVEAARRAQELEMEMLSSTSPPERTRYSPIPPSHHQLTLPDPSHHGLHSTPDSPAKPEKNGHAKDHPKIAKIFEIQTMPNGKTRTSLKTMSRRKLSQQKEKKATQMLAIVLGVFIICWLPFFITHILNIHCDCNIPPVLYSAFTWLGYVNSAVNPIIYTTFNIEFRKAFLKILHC
Sequence of Beta-2 adrenergic receptor (Homo sapiens) (P07550 whole entry, looked up): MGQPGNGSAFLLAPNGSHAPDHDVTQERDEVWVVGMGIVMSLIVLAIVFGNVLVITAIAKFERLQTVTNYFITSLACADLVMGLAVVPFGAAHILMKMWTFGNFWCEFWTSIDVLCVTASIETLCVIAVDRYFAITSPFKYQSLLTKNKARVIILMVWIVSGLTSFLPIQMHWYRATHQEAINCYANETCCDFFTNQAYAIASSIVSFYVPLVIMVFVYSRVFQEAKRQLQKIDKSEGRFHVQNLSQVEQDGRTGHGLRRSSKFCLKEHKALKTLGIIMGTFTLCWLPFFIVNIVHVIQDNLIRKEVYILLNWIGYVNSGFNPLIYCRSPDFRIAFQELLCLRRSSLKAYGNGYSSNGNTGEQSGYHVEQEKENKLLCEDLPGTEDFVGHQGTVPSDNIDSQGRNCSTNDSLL
Sequence of Muscarinic acetylcholine receptor M1 (Homo sapiens) (P11229 whole entry, looked up): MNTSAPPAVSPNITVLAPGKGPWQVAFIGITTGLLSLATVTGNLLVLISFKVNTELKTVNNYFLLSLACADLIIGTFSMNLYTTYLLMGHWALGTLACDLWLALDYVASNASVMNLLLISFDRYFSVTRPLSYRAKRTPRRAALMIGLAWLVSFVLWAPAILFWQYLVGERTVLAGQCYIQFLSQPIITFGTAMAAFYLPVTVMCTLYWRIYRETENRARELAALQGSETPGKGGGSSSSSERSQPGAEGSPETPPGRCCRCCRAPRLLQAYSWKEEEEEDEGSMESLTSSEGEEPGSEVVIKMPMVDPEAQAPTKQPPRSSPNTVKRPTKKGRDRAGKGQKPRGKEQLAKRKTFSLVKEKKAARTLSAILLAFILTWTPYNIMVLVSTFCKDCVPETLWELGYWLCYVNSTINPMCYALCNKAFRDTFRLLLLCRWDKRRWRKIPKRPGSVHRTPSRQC
Sequence of 5-hydroxytryptamine receptor 2A (Homo sapiens) (P28223 whole entry, looked up): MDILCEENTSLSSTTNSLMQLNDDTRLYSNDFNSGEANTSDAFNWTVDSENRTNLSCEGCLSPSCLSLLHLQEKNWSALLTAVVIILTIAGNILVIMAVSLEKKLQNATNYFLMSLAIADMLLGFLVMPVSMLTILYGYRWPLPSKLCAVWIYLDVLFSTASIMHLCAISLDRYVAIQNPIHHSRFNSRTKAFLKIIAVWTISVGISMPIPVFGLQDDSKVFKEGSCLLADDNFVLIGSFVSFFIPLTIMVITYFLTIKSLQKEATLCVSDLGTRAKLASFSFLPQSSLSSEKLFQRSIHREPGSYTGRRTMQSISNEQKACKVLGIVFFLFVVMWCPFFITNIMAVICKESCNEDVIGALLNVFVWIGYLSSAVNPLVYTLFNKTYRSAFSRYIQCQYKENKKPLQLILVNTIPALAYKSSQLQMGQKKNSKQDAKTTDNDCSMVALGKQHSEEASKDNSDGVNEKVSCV

CC(C)(C)c1ccc(OC2CCCCC2O)cc1 (stereo not given)
inactive: [1] | [2] | [3] | [4] | [6] | [8] | [9] | [10] | [11]
active: [5] 1.62 µM | [7] 43.6 µM

c1ccc(-c2nc[nH]c2-c2ccccc2)cc1
active: [13] 3.65 µM
not listed: [3] | [4] | [18]
inactive: all other assays above

CCOC(=O)C1=C[C@]2(CC)CCCN3CCc4c(n1c1ccccc41)[C@@H]32
active: [7] 23.9 µM
not listed: [6] | [18]
inactive: all other assays above

CC(C)O.CC(C)O.CCOC(=O)/C=C(\C)O.CCOC(=O)/C=C(\C)O.[Ti]
not listed: [3] | [4] | [13] | [14] | [18]
inactive: all other assays above

CC(C)(C)c1ccc(OCC2CO2)cc1 (stereo not given)
inactive: [1] | [12] | [6] | [13] | [7] | [8] | [14] | [9] | [17] | [11]

CCCCC[C@H](O)/C=C/[C@H]1[C@H](O)CC(=O)[C@@H]1C/C=C\CCCC(=O)O
active: [11] 0.0075 µM
not listed: [6] | [9] | [10] | [12] | [15] | [17] | [18]
inactive: all other assays above

O=C(O)c1cc(Br)c(O)c(Br)c1
not listed: [3] | [4] | [5] | [12] | [14] | [18]
inactive: all other assays above

CC(=O)Nc1cccc(N)c1
not listed: [5] | [6] | [9] | [17]
inactive: all other assays above

c1ccc2sc(SN3CCOCC3)nc2c1
not listed: [6] | [9] | [10] | [18]
inactive: all other assays above

CCN(Cc1ccncc1)C(=O)C(CO)c1ccccc1 (stereo not given)
not listed: [1] | [7] | [8] | [11] | [13] | [14]
inactive: all other assays above

COC(=O)CCSCCC(=O)OC
not listed: [3] | [4] | [6] | [18]
inactive: all other assays above

O=CN(CCO)CCO
not listed: [3] | [4] | [15] | [17] | [18]
inactive: all other assays above

COC(=O)[C@]1(C)CCC[C@@]2(C)[C@H]1CC=C1C=C(C(C)C)CC[C@@H]12
not listed: [5] | [9]
inactive: all other assays above

CCCCc1cc2ccccc2c(OCCN(C)C)n1
not listed: [6] | [8] | [16] | [17] | [18]
inactive: all other assays above

O=C(O)c1cc(C(=O)O)cc(C(=O)O)c1
not listed: [1] | [16]
inactive: all other assays above

CC(=O)N1CCN(c2ccc(OC[C@H]3CO[C@](Cn4ccnc4)(c4ccc(Cl)cc4Cl)O3)cc2)CC1
inactive: [1] | [4] | [16] | [10]

CC(C)c1cccc(C(C)C)c1NC(=O)NS(=O)(=O)c1cc(C(C)(C)O)co1
not listed: [12]
inactive: all other assays above

CC(C)COCC(CN(Cc1ccccc1)c1ccccc1)N1CCCC1 (stereo not given)
active: [13] 6.5 µM | [7] 19 µM | [16] 26.6 µM | [11] 29.8 µM
not listed: [5] | [9] | [15] | [17]
inactive: all other assays above

C=C(C)C1CCC(C)(O)CC1 (stereo not given)
not listed: [3] | [11] | [15]
inactive: all other assays above

— PubChem BioAssay (Tox21)
